These results are taken from paper PMC11006913.

What all share (assay): PBM; 200 nM protein, PBS
Holding throughout (conditions): dsDNA, one strand shown

Assay [1] deals with HESX1 (Homo sapiens, UniProt Q9UBX0 95-180, R165K).
The target of assay [2] is SHOX (Homo sapiens, UniProt O15266 103-189).
The next assay deals with ALX4 (Homo sapiens, UniProt Q9H161 200-286, Q225E).
Assay [3] has as its target HESX1 (Homo sapiens, UniProt Q9UBX0 95-180).
Another assay deals with MSX2 (Homo sapiens, UniProt P35548 130-214, R199I).
Assay [4] concerns the target ALX1 (Homo sapiens, UniProt Q15699 118-204, L144V).
Assay [5] addresses ALX3 (Homo sapiens, UniProt O95076 139-225, N203Q).
The target of assay [6] is SHOX (Homo sapiens, UniProt O15266 103-189, R173C).
The target of assay [7] is ALX1 (Homo sapiens, UniProt Q15699 118-204, L144R).
In assay [8] the target is ALX3 (Homo sapiens, UniProt O95076 139-225).
Assay [9] concerns the target PROP1 (Homo sapiens, UniProt O75360 56-141).
Assay [10] has as its target HESX1 (Homo sapiens, UniProt Q9UBX0 95-180, R109Q).
The target in assay [11] is PROP1 (Homo sapiens, UniProt O75360 56-141, R99H).
In assay [12] the target is ALX3 (Homo sapiens, UniProt O95076 139-225, L168Q).
Assay [13] addresses HESX1 (Homo sapiens, UniProt Q9UBX0 95-180, P111T).
The target of assay [14] is ALX3 (Homo sapiens, UniProt O95076 139-225, L168V).
The target in assay [15] is PROP1 (Homo sapiens, UniProt O75360 56-141, F88S).
Assay [16] concerns the target HESX1 (Homo sapiens, UniProt Q9UBX0 95-180, F115L).
Assay [17] addresses ALX1 (Homo sapiens, UniProt Q15699 118-204).
Assay [18] deals with ALX3 (Homo sapiens, UniProt O95076 139-225, N203S).
ALX3 (Homo sapiens, UniProt O95076 139-225, N203S), sequence (O95076 139-225 N203S): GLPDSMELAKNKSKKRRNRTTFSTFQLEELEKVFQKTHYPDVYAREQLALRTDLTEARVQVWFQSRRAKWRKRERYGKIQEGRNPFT

ALX3 (Homo sapiens, UniProt O95076 139-225, N203Q), sequence (O95076 139-225 N203Q): as the sequence (O95076 139-225 N203S) above, with S65Q counted along it
HESX1 (Homo sapiens, UniProt Q9UBX0 95-180), sequence (Q9UBX0 95-180): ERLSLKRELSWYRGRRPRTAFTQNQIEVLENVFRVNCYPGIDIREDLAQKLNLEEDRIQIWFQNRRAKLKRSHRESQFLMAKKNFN
SHOX (Homo sapiens, UniProt O15266 103-189, R173C), sequence (O15266 103-189 R173C): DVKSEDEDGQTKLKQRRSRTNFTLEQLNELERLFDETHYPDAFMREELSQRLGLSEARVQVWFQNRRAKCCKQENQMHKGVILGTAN
MSX2, sequence (P35548 130-214 R199I): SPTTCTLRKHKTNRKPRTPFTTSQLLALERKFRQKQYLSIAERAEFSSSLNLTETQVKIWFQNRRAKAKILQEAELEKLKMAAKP
PROP1 (Homo sapiens, UniProt O75360 56-141), sequence (O75360 56-141): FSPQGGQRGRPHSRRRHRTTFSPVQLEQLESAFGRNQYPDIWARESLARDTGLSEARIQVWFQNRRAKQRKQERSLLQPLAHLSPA
ALX4, sequence (Q9H161 200-286 Q225E): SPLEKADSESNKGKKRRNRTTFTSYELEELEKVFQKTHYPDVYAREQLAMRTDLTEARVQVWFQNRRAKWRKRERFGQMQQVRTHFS
ALX3 (Homo sapiens, UniProt O95076 139-225), sequence (O95076 139-225): as the sequence (O95076 139-225 N203S) above, with S65N counted along it
ALX3 (Homo sapiens, UniProt O95076 139-225, L168V), sequence (O95076 139-225 L168V): as the sequence (O95076 139-225 N203S) above, with L30V, S65N counted along it
PROP1 (Homo sapiens, UniProt O75360 56-141, F88S), sequence (O75360 56-141 F88S): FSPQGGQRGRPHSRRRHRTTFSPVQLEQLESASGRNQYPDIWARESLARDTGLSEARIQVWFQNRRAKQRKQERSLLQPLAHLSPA
HESX1 (Homo sapiens, UniProt Q9UBX0 95-180, R165K), sequence (Q9UBX0 95-180 R165K): as the sequence (Q9UBX0 95-180) above, with R71K counted along it
ALX1 (Homo sapiens, UniProt Q15699 118-204, L144R), sequence (Q15699 118-204 L144R): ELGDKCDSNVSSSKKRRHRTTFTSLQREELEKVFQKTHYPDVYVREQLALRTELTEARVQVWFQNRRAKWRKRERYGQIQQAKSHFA
SHOX (Homo sapiens, UniProt O15266 103-189), sequence (O15266 103-189): as the sequence (O15266 103-189 R173C) above, with C71R counted along it
HESX1 (Homo sapiens, UniProt Q9UBX0 95-180, P111T), sequence (Q9UBX0 95-180 P111T): as the sequence (Q9UBX0 95-180) above, with P17T counted along it
HESX1 (Homo sapiens, UniProt Q9UBX0 95-180, F115L), sequence (Q9UBX0 95-180 F115L): as the sequence (Q9UBX0 95-180) above, with F21L counted along it
ALX1 (Homo sapiens, UniProt Q15699 118-204, L144V), sequence (Q15699 118-204 L144V): as the sequence (Q15699 118-204 L144R) above, with R27V counted along it
PROP1 (Homo sapiens, UniProt O75360 56-141, R99H), sequence (O75360 56-141 R99H): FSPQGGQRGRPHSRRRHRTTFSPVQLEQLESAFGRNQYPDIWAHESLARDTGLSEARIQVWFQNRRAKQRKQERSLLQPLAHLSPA
ALX3 (Homo sapiens, UniProt O95076 139-225, L168Q), sequence (O95076 139-225 L168Q): as the sequence (O95076 139-225 N203S) above, with L30Q, S65N counted along it
HESX1 (Homo sapiens, UniProt Q9UBX0 95-180, R109Q), sequence (Q9UBX0 95-180 R109Q): as the sequence (Q9UBX0 95-180) above, with R15Q counted along it
ALX1 (Homo sapiens, UniProt Q15699 118-204), sequence (Q15699 118-204): as the sequence (Q15699 118-204 L144R) above, with R27L counted along it

For the sequence CTCAATTA, the binding signal with HESX1 [1] was 12.7 upbm affinity estimate (log intensity, higher = more binding, comparable within an allelic series); in the assay with SHOX [2] it was 12 upbm affinity estimate (log intensity, higher = more binding, comparable within an allelic series); with ALX4, 13.1 upbm affinity estimate (log intensity, higher = more binding, comparable within an allelic series); with HESX1 [3] it was 12.7 upbm affinity estimate (log intensity, higher = more binding, comparable within an allelic series); with MSX2, 12.7 upbm affinity estimate (log intensity, higher = more binding, comparable within an allelic series); with ALX1 [4] it was 11.8 upbm affinity estimate (log intensity, higher = more binding, comparable within an allelic series). Also, the binding signal with ALX3 [5] is 8.29 upbm affinity estimate (log intensity, higher = more binding, comparable within an allelic series); with SHOX [6], 9.56 upbm affinity estimate (log intensity, higher = more binding, comparable within an allelic series); with ALX1 [7], 11.5 upbm affinity estimate (log intensity, higher = more binding, comparable within an allelic series); in the assay with ALX3 [8], 12.5 upbm affinity estimate (log intensity, higher = more binding, comparable within an allelic series); with PROP1 [9], 11.5 upbm affinity estimate (log intensity, higher = more binding, comparable within an allelic series); in the assay with HESX1 [10], 9.12 upbm affinity estimate (log intensity, higher = more binding, comparable within an allelic series). Moreover, the binding signal was 11.6 upbm affinity estimate (log intensity, higher = more binding, comparable within an allelic series) with PROP1 [11]; 10.5 upbm affinity estimate (log intensity, higher = more binding, comparable within an allelic series) in the assay with ALX3 [12]; 11.2 upbm affinity estimate (log intensity, higher = more binding, comparable within an allelic series) with HESX1 [13]; 9.95 upbm affinity estimate (log intensity, higher = more binding, comparable within an allelic series) with ALX3 [14]; 7.64 upbm affinity estimate (log intensity, higher = more binding, comparable within an allelic series) in the assay with PROP1 [15]; 7.72 upbm affinity estimate (log intensity, higher = more binding, comparable within an allelic series) with HESX1 [16]. Also, the binding signal with ALX1 [17] was 12.4 upbm affinity estimate (log intensity, higher = more binding, comparable within an allelic series); in the assay with ALX3 [18] it was 8.43 upbm affinity estimate (log intensity, higher = more binding, comparable within an allelic series).

In the case of TAATTAGA, the binding signal with HESX1 [1] is 13.5 upbm affinity estimate (log intensity, higher = more binding, comparable within an allelic series); with SHOX [2], 13.1 upbm affinity estimate (log intensity, higher = more binding, comparable within an allelic series); in the assay with ALX4, 14.2 upbm affinity estimate (log intensity, higher = more binding, comparable within an allelic series); in the assay with HESX1 [3] it was 13.5 upbm affinity estimate (log intensity, higher = more binding, comparable within an allelic series); with MSX2, 13.2 upbm affinity estimate (log intensity, higher = more binding, comparable within an allelic series); with ALX1 [4], 12.3 upbm affinity estimate (log intensity, higher = more binding, comparable within an allelic series). Besides, the binding signal is 8.56 upbm affinity estimate (log intensity, higher = more binding, comparable within an allelic series) with ALX3 [5]; 10.5 upbm affinity estimate (log intensity, higher = more binding, comparable within an allelic series) with SHOX [6]; 12 upbm affinity estimate (log intensity, higher = more binding, comparable within an allelic series) with ALX1 [7]; 12.9 upbm affinity estimate (log intensity, higher = more binding, comparable within an allelic series) with ALX3 [8]; 12.2 upbm affinity estimate (log intensity, higher = more binding, comparable within an allelic series) with PROP1 [9]; 10 upbm affinity estimate (log intensity, higher = more binding, comparable within an allelic series) with HESX1 [10]. The binding signal with PROP1 [11] is 12.2 upbm affinity estimate (log intensity, higher = more binding, comparable within an allelic series); with ALX3 [12], 11.3 upbm affinity estimate (log intensity, higher = more binding, comparable within an allelic series); in the assay with HESX1 [13], 12.1 upbm affinity estimate (log intensity, higher = more binding, comparable within an allelic series); with ALX3 [14], 10.9 upbm affinity estimate (log intensity, higher = more binding, comparable within an allelic series); in the assay with PROP1 [15], 8.08 upbm affinity estimate (log intensity, higher = more binding, comparable within an allelic series); with HESX1 [16], 8.35 upbm affinity estimate (log intensity, higher = more binding, comparable within an allelic series). Also, the binding signal in the assay with ALX1 [17] was 13 upbm affinity estimate (log intensity, higher = more binding, comparable within an allelic series); with ALX3 [18], 8.71 upbm affinity estimate (log intensity, higher = more binding, comparable within an allelic series).

Take CAATTAAA: the binding signal with HESX1 [1] was 12.6 upbm affinity estimate (log intensity, higher = more binding, comparable within an allelic series); in the assay with SHOX [2], 12 upbm affinity estimate (log intensity, higher = more binding, comparable within an allelic series); with ALX4, 13.5 upbm affinity estimate (log intensity, higher = more binding, comparable within an allelic series); with HESX1 [3], 12.6 upbm affinity estimate (log intensity, higher = more binding, comparable within an allelic series); with MSX2, 13.1 upbm affinity estimate (log intensity, higher = more binding, comparable within an allelic series); with ALX1 [4], 11.7 upbm affinity estimate (log intensity, higher = more binding, comparable within an allelic series). For the same sequence, the binding signal is 8.41 upbm affinity estimate (log intensity, higher = more binding, comparable within an allelic series) in the assay with ALX3 [5]; 9.46 upbm affinity estimate (log intensity, higher = more binding, comparable within an allelic series) in the assay with SHOX [6]; 11.5 upbm affinity estimate (log intensity, higher = more binding, comparable within an allelic series) with ALX1 [7]; 12.6 upbm affinity estimate (log intensity, higher = more binding, comparable within an allelic series) with ALX3 [8]; 11.6 upbm affinity estimate (log intensity, higher = more binding, comparable within an allelic series) in the assay with PROP1 [9]; 9.38 upbm affinity estimate (log intensity, higher = more binding, comparable within an allelic series) with HESX1 [10]. Also, the binding signal in the assay with PROP1 [11] is 11.6 upbm affinity estimate (log intensity, higher = more binding, comparable within an allelic series); in the assay with ALX3 [12], 10.7 upbm affinity estimate (log intensity, higher = more binding, comparable within an allelic series); in the assay with HESX1 [13], 11.3 upbm affinity estimate (log intensity, higher = more binding, comparable within an allelic series); in the assay with ALX3 [14] it was 10.3 upbm affinity estimate (log intensity, higher = more binding, comparable within an allelic series); with PROP1 [15], 7.64 upbm affinity estimate (log intensity, higher = more binding, comparable within an allelic series); with HESX1 [16], 7.76 upbm affinity estimate (log intensity, higher = more binding, comparable within an allelic series). In addition, the binding signal with ALX1 [17] was 12.2 upbm affinity estimate (log intensity, higher = more binding, comparable within an allelic series); with ALX3 [18], 8.55 upbm affinity estimate (log intensity, higher = more binding, comparable within an allelic series).

With CAATTAGC, the binding signal was 13.2 upbm affinity estimate (log intensity, higher = more binding, comparable within an allelic series) with HESX1 [1]; 12.7 upbm affinity estimate (log intensity, higher = more binding, comparable within an allelic series) in the assay with SHOX [2]; 13.5 upbm affinity estimate (log intensity, higher = more binding, comparable within an allelic series) with ALX4; 13.3 upbm affinity estimate (log intensity, higher = more binding, comparable within an allelic series) with HESX1 [3]; 13.1 upbm affinity estimate (log intensity, higher = more binding, comparable within an allelic series) with MSX2; 11.9 upbm affinity estimate (log intensity, higher = more binding, comparable within an allelic series) in the assay with ALX1 [4]. The binding signal was 8.26 upbm affinity estimate (log intensity, higher = more binding, comparable within an allelic series) with ALX3 [5]; 9.99 upbm affinity estimate (log intensity, higher = more binding, comparable within an allelic series) with SHOX [6]; 11.5 upbm affinity estimate (log intensity, higher = more binding, comparable within an allelic series) in the assay with ALX1 [7]; 12.6 upbm affinity estimate (log intensity, higher = more binding, comparable within an allelic series) with ALX3 [8]; 11.8 upbm affinity estimate (log intensity, higher = more binding, comparable within an allelic series) with PROP1 [9]; 9.79 upbm affinity estimate (log intensity, higher = more binding, comparable within an allelic series) with HESX1 [10]. The binding signal was 11.9 upbm affinity estimate (log intensity, higher = more binding, comparable within an allelic series) with PROP1 [11]; 10.7 upbm affinity estimate (log intensity, higher = more binding, comparable within an allelic series) in the assay with ALX3 [12]; 11.7 upbm affinity estimate (log intensity, higher = more binding, comparable within an allelic series) with HESX1 [13]; 10.1 upbm affinity estimate (log intensity, higher = more binding, comparable within an allelic series) with ALX3 [14]; 7.57 upbm affinity estimate (log intensity, higher = more binding, comparable within an allelic series) with PROP1 [15]; 7.74 upbm affinity estimate (log intensity, higher = more binding, comparable within an allelic series) with HESX1 [16]. Also, the binding signal with ALX1 [17] was 12.8 upbm affinity estimate (log intensity, higher = more binding, comparable within an allelic series); with ALX3 [18], 8.45 upbm affinity estimate (log intensity, higher = more binding, comparable within an allelic series).
